Test [1] can be described thus: NCI Yeast Anticancer Drug Screen. Data for the rad50 strain (AID 155).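 Further: 0% = growth of vehicle-only cultures of the same strain.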 The following applies: S. cerevisiae rad50 strain growth inhibition, active compounds read high. A digest of the protocol:
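Cells are treated with compound, grown, and their growth is then scored against vehicle-only cultures of the same repair-deficient yeast strain.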

Test [2] is described as follows: NCI Yeast Anticancer Drug Screen. Data for the mec2-1 strain (AID 157). The following applies: S. cerevisiae mec2-1 strain, active compounds read high. A digest of the protocol:
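Vehicle-treated cultures served as reference for growth inhibition of compound-exposed mec2-1 yeast.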

Test [3] is described as follows: NCI Yeast Anticancer Drug Screen. Data for the cln2 rad14 strain (AID 165).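 Further: 0% = growth equal to vehicle treated cultures.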 As to conditions: S. cerevisiae cln2 rad14 strain, active compounds read high. A digest of the protocol:
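Each compound was tested on cln2 rad14 yeast. Inhibition of growth was calculated against vehicle-exposed controls.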

Test [4] in a line: NCI Yeast Anticancer Drug Screen. Data for the bub3 strain (AID 167). The following applies: S. cerevisiae bub3 mutant strain, active compounds read high. The essentials: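 Part of a panel of yeast mutants defective in DNA damage repair or cell cycle regulation. Each strain is grown with compound, and inhibition is calculated relative to solvent-treated cultures.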
The nature of test [5]: NCI Yeast Anticancer Drug Screen. Data for the mlh1 rad18 strain (AID 175). The following applies: S. cerevisiae mlh1 rad18 strain growth inhibition, active compounds read high. The essentials: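 Vehicle-treated cultures served as the reference for growth inhibition in a yeast strain carrying DNA damage repair alterations exposed to each compound.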
The nature of test [6]: NCI Yeast Anticancer Drug Screen. Data for the sgs1 mgt1 strain (AID 161).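 Further: 0% = growth of cultures given vehicle only.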 The following applies: S. cerevisiae sgs1 mgt1 strain, active compounds read high. A digest of the protocol:
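Test agents were incubated with a DNA-repair-mutant yeast strain. Growth was then read and compared against vehicle-treated controls.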

The mark [7] stands for this setting: at 5.0 µM (retest, dose inferred, filed as 0.5).
Setting [8] is: at 50.0 µM (retest, dose inferred, filed as 5.0).

Drawing on PubChem BioAssay (NCI), this text covers growth inhibition for seven molecules.

About 79,000 compounds went through this panel and 15% of them were active in at least one assay; those are over-represented in the sample as a whole. Unmarked numbers belong to inactive results. Calls of active or inactive are those of the source. No stated cut-off is given here; in the data, active means growth inhibition above about 70%; inactive means the rest.

As to `OC(Cc1ccc(Br)cc1)CN1CCC(c2ccccc2)CC1` (stereo not given), the growth inhibition in test [1] (setting [7]) was 98% (active); in test [1] (setting [8]), 98% (active); in test [1] (at 50.0 µM) it was 83.9% (active); in test [2] (setting [7]), 71% (active); in test [2] (setting [8]), 71% (active); in test [2] (at 50.0 µM) it was 74.5% (active). Moreover, the growth inhibition in test [3] (setting [7]) was 87% (active); in test [3] (setting [8]), 87% (active); in test [3] (at 50.0 µM), 78.9% (active); in test [4] (setting [7]) it was 83% (active); in test [4] (setting [8]), 83% (active); in test [4] (at 50.0 µM), 87.8% (active). Further, the figures for the growth inhibition in test [5] (setting [7]), in test [5] (setting [8]) and in test [5] (at 50.0 µM) were 88% (active), 88% (active) and 79% (active), respectively.
In the case of `CCc1cccc(CC)c1NC(=O)CS`, the growth inhibition in test [2] (setting [7]) was -51%; in test [2] (setting [8]), 94% (active); in test [2] (at 50.0 µM), 97.7% (active); in test [6] (setting [7]), -64%; in test [6] (setting [8]), 90% (active); in test [6] (at 50.0 µM), 61.7%. For the same molecule, the growth inhibition in test [3] (setting [7]) is -72%; in test [3] (setting [8]) it was 90% (active); in test [3] (at 50.0 µM), 95.8% (active); in test [4] (setting [7]) it was -85%; in test [4] (setting [8]), 92% (active); in test [4] (at 50.0 µM), 97.8% (active). Moreover, the growth inhibition is -132% in test [5] (setting [7]), 93% (active) in test [5] (setting [8]) and 98% (active) in test [5] (at 50.0 µM).
In the case of `O=C(/C=C\c1ccccc1)/C=C/c1ccccc1`, the growth inhibition in test [2] (setting [7]) was -2%; in test [2] (setting [8]), 8%; in test [2] (at 50.0 µM), 12.6%; in test [6] (setting [7]), 0%; in test [6] (setting [8]), 24%; in test [6] (at 50.0 µM), 28.2%. Further, the growth inhibition is -1% in test [3] (setting [7]); 4% in test [3] (setting [8]); -14.3% in test [3] (at 50.0 µM); 7% in test [4] (setting [7]); 53% in test [4] (setting [8]); 27.9% in test [4] (at 50.0 µM). Moreover, the growth inhibition in test [5] (setting [7]) is -1%; in test [5] (setting [8]), 17%; in test [5] (at 50.0 µM), 70.8% (active).
Take `CCN(CC)Cc1cc(Nc2c3ccccc3nc3c2[nH]c2ccccc23)ccc1O`: the growth inhibition is -6% in test [1] (setting [7]); 18% in test [1] (setting [8]); 82.5% (active) in test [1] (at 50.0 µM); 3% in test [2] (setting [7]); 5% in test [2] (setting [8]); 8.85% in test [2] (at 50.0 µM). For the same molecule, the growth inhibition in test [6] (setting [7]) is -8%; in test [6] (setting [8]), -19%; in test [6] (at 50.0 µM) it was 2.65%; in test [4] (setting [7]), 9%; in test [4] (setting [8]), 3%; in test [4] (at 50.0 µM) it was -4.65%. Further, the growth inhibition in test [5] (setting [7]) is -1%; in test [5] (setting [8]), -9%; in test [5] (at 50.0 µM) it was 33.5%.
As for `O=C1C(Cl)=CC(=NCl)C=C1Cl`, the growth inhibition was 53% in test [2] (setting [7]); 91% (active) in test [2] (setting [8]); 91% (active) in test [2] (at 50.0 µM); 27% in test [6] (setting [7]); 98% (active) in test [6] (setting [8]); 91.9% (active) in test [6] (at 50.0 µM). Moreover, the growth inhibition in test [3] (setting [7]) was 47%; in test [3] (setting [8]) it was 100% (active); in test [3] (at 50.0 µM) it was 85% (active); in test [4] (setting [7]), 84% (active); in test [4] (setting [8]), 95% (active); in test [4] (at 50.0 µM), 89.8% (active). Also, the growth inhibition is 28% in test [5] (setting [7]), 86% (active) in test [5] (setting [8]) and 89% (active) in test [5] (at 50.0 µM).
On to `Cc1ccccc1C(=O)c1ccc(O)c2ccccc12`, for which the growth inhibition is -6% in test [1] (setting [7]); 90% (active) in test [1] (setting [8]); 99.4% (active) in test [1] (at 50.0 µM); 4% in test [2] (setting [7]); 82% (active) in test [2] (setting [8]); 94.5% (active) in test [2] (at 50.0 µM). Moreover, the growth inhibition in test [3] (setting [7]) is -10%; in test [3] (setting [8]) it was 65%; in test [3] (at 50.0 µM), 29.3%; in test [4] (setting [7]), 4%; in test [4] (setting [8]) it was 71% (active); in test [4] (at 50.0 µM), 55.2%. In addition, the growth inhibition in test [5] (setting [7]) was 32%; in test [5] (setting [8]), 94% (active); in test [5] (at 50.0 µM) it was 99.4% (active).
For `Clc1ccc(CN2COc3c(ccc4cccnc34)C2)c(Cl)c1`, the growth inhibition in test [2] (setting [7]) is 2%; in test [2] (setting [8]) it was 67%; in test [2] (at 50.0 µM), 98.9% (active); in test [6] (setting [7]), 4%; in test [6] (setting [8]), 98% (active); in test [6] (at 50.0 µM), 99% (active). The growth inhibition was -9% in test [3] (setting [7]); 98% (active) in test [3] (setting [8]); 97.7% (active) in test [3] (at 50.0 µM); -6% in test [4] (setting [7]); 99% (active) in test [4] (setting [8]); 99% (active) in test [4] (at 50.0 µM). For the same molecule, the figures for the growth inhibition in test [5] (setting [7]), in test [5] (setting [8]) and in test [5] (at 50.0 µM) were 3%, 98% (active) and 99.1% (active), respectively.
